# From PubChem BioAssay (NCATS)
# Records with an inconclusive call do not appear. Activity calls are given as the source filed them. Calls come from the whole dose curve; as a rule, active = well fitted cell-killing curve with a large enough effect; inconclusive = small, poorly fitted or top-dose-only effect, or effect the other way; inactive = flat fitted curve, though single readings scatter. Where a SMILES comes first, the peptide text is derived from it. [ ]: non-standard residue; d: D form. pGlu = O=C1CC[C@@H](C(=O)O)N1
# Test system: JEG-3
# Assay: Primary qHTS to identify gynecologic anti-cancer compounds using libraries of approved drugs and bioactive compounds (AID 1345084); note: nearly all actives have a fitted effect of over 55% in size
# Conditions: Gynecologic cancer cell panel viability, ATPlite luminescence, 48 h; series mostly up to 57.5 µM; activity change, negative = cytotoxicity: at the top concentration
# Procedure, shortened: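 Luminescence from the ATPlite ATP-monitoring reagent indicates viable cell number; lower signal means cytotoxicity. Cells received compound 16 h after seeding and were exposed for 48 h across five concentrations.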
# % is set by controls: 0 for no effect and ±100 for the full control effect; potency is the fitted concentration of half-maximal effect.
SMILES,"activity change, negative = cytotoxicity",Potency
CN1CC(=O)N2[C@H](c3ccc4c(c3)OCO4)c3[nH]c4ccccc4c3C[C@@H]2C1=O,-3.79% (inactive),
COc1ccc2cc(C=O)ccc2c1,-13.8% (inactive),
COC(=O)C1=CO[C@@H](O)[C@@H]2C(CO)=CC[C@H]12,16.7% (inactive),
CCOC(=O)CN1CCCC1=O,-3.53% (inactive),
NCC[C@H](O)C(=O)N[C@@H]1C[C@H](N)[C@@H](O[C@H]2O[C@H](CN)[C@@H](O)[C@H](O)[C@@H]2O)[C@H](O)[C@@H]1O[C@H]1O[C@H](CO)[C@@H](O)[C@H](N)[C@@H]1O,1.19% [at 0.462 µM] (inactive),
Cc1nc(N)nc(N)c1-c1ccc(Cl)c(Cl)c1,,11.2 µM (active)
CC1(C)O[C@@H]2C[C@H]3[C@@H]4C[C@H](F)C5=CC(=O)C=C[C@]5(C)[C@@]4(F)[C@@H](O)C[C@]3(C)[C@]2(C(=O)CO)O1,2.62% (inactive),
Cc1[nH]cnc1-c1ccc(Cl)cc1,17.4% (inactive),
OC1(c2ccccc2)CCNCC1,26.4% (inactive),
CC(=O)N[C@@H](CO)C(=O)N[C@@H](CC(=O)O)C(=O)N[C@@H](CCCCN)C(=O)N1CCC[C@H]1C(=O)O (Ac-SDKP-OH),-3.49% (inactive),
CCOC(=O)c1cc(=O)c2c(OCC(COc3cccc4oc(C(=O)OCC)cc(=O)c34)OC(=O)[C@@H](N)CCCCN)cccc2o1,11.1% (inactive),
C/C(=C(/OCCOc1ccc(Cl)cc1)c1ccc(Cl)cc1Cl)n1ccnc1,-16.6% (inactive),
O=C(c1cc(O)c(O)c(O)c1)c1ccc(O)c(O)c1O,-0.747% (inactive),
CCOC(=O)Oc1ccc(CCNC(=O)[C@H](CCSC)NC(C)=O)cc1OC(=O)OCC,-12.5% (inactive),
CCOCCn1c(C2CCN(CCc3ccc(C(C)(C)C(=O)O)cc3)CC2)nc2ccccc21,-1.8% (inactive),
Cc1ccc(CCn2c3c(c4cc(Cl)ccc42)CN(C)CC3)cn1,2.03% (inactive),
O=C1NC(c2ccccc2)(c2ccccc2)C(=O)N1COP(=O)(O)O,-6.66% (inactive),
CCCC(=O)O[C@]1(C(=O)CC)CC[C@H]2[C@@H]3CCC4=CC(=O)CC[C@]4(C)[C@H]3[C@@H](O)C[C@@]21C,22.2% (inactive),
CCNC(=O)[C@@H]1CCCN1C(=O)[C@H](CCCN=C(N)N)NC(=O)[C@H](CC(C)C)NC(=O)CNC(=O)[C@H](Cc1ccc(O)cc1)NC(=O)[C@H](CO)NC(=O)[C@H](Cc1c[nH]c2ccccc12)NC(=O)[C@H](Cc1cnc[nH]1)NC(=O)[C@@H]1CCC(=O)N1 ([pGlu]HWSYGLRP-NHEt),9.91% (inactive),
CC(=O)c1cc2ccccc2s1,-2.67% (inactive),

SMILES,"activity change, negative = cytotoxicity",Potency
Fc1ccc(C(c2ccc(F)cc2)N2CCNCC2)cc1,-9.83% (inactive),
CN(C)CCN(Cc1ccsc1)c1ccccn1,6.04% (inactive),
COc1ccc(OC(=O)N(CC(=O)O)Cc2ccc(OCCc3nc(-c4ccccc4)oc3C)cc2)cc1,-0.147% (inactive),
CN(C)CCN1CCN(c2cccc(Cl)c2)C1=O,4.5% (inactive),
Cc1oc(-c2ccccc2)nc1CCC(=O)c1ccc(CC2SC(=O)NC2=O)cc1 (stereo not given),-27.5% (inactive),
COC(=O)c1cc(S(N)(=O)=O)ccc1OC,10.4% (inactive),
Nc1ncnc2c1ncn2Cc1c(F)cccc1Cl,-9.83% (inactive),
O=C1c2ccccc2CCc2ccccc21,15.2% (inactive),
CC(C)C[C@@H]1[C@H](c2ccccc2)OC(=O)N1CCCN1CCCCCC1,-1.41% (inactive),
CC(C)(C)c1ccc(C(=O)CCCCl)cc1,-10.6% (inactive),
CC(Oc1c(Cl)cccc1Cl)C1=NCCN1 (stereo not given),-8.96% (inactive),
CC(=O)N1CCN(c2ccc(O)cc2)CC1,-1.63% (inactive),
O=C1Nc2cc(Cl)ccc2Oc2ccccc21,-2.02% (inactive),
Cc1ccc(C(=O)C(=O)O)cc1C,-16.3% (inactive),
Cc1ccc2c(Cl)cc(Cl)c(O)c2n1,-8.17% (inactive),
CCCCOCCOC(=O)c1cccnc1,-2.12% (inactive),
CN1Cc2cc(C(=O)N3CCC(C4CCNCC4)CC3)ccc2N[C@@H](CC(=O)O)C1=O,8.07% (inactive),
O=C(O)Cn1c(=O)n(Cc2ccc(Br)cc2F)c(=O)c2ccc(Cl)cc21,-0.244% (inactive),
COC(=O)/C=C(/C)N,7.03% (inactive),
CC(C)(C)NCC(O)COc1ccccc1OCC1CCCO1 (stereo not given),-14.7% (inactive),
